Experimental data as given in ChEMBL document CHEMBL3988442, “University of Dundee, Small-Polar-MMV Screening Library” (2021).
The whole screen tested about 38,000 compounds, of which about 1,200 (3.2%) showed an effect of 50% or more. The median lay at about -58%. Only a selection was taken, and strong results are over-represented in it overall.

System: Plasmodium falciparum
Test: Calibr Malaria Delayed Death Assay SOP
Type: functional, organism-based
Parameters: scale not given: in the data most compounds retested in dose-response had high values
Settings: concentration 4.99e-06 (unit not given; other assays of the set use mol/L)

Going from `CCn1ccnc1CN(C)C(=O)Cn1ccc2ccccc2c1=O` to `CN(C)c1cc(CNC(=O)c2n[nH]c(=O)c3ccccc23)ccn1`, the “Percent Effect” value falls from -48.52% to -121.9%.

Compared with `Cc1cccc(C2(C(=O)NCC3CN(C)CCO3)CC2)c1` (stereo not given), `CN1CCOC(CNC(=O)C2(c3cccc(C(F)(F)F)c3)CCCC2)C1` (stereo not given) is higher in “Percent Effect” value: -0.8202% for the first, 55.27% for the second.

Going from `CN1CCOC(CNCc2cccc(OCC(F)(F)F)c2)C1` (stereo not given) to `CC(C)c1nnc2n1CC(CNCc1cccnc1)CC2` (stereo not given), the “Percent Effect” value falls from 11.83% to -95.11%.

Going from `Cc1ccnc(NC(=O)c2ccc(Br)o2)c1` to `Cc1ccnc(NC(=O)c2[nH]nc(C(C)C)c2Br)c1`, the “Percent Effect” value rises from -122.7% to 72.66%.

Compared with `Cc1cccc(NC(=O)c2sc(C)nc2C)n1`, `Cc1cccc(NC(=O)c2[nH]nc(C(C)C)c2Br)n1` is higher in “Percent Effect” value: -70.67% for the first, 55.91% for the second.

First: CC(C)c1n[nH]c(C(=O)Nc2cc[nH]n2)c1Br
Second: CC(C)c1n[nH]c(C(=O)Nc2ccncc2)c1Br
The “Percent Effect” value of the first is lower: -216.8% for the first, -170.8% for the second.

Going from `Cc1ccnc(NC(=O)CCNC(=O)c2ccccc2Cl)c1` to `O=C(CCS(=O)(=O)c1ccccc1)NCCCn1cccn1`, the “Percent Effect” value rises from -154.4% to -18.78%.

Going from `Cc1cccc(NC(=O)c2ccc(-n3cncn3)nn2)n1` to `CC(=O)Nn1ccc2c(nnc3c(-c4ccc(F)cc4)cnn32)c1=O`, the “Percent Effect” value rises from -82.38% to -66.29%.

Compared with `CCc1ccsc1C(=O)N1CCCN(Cc2cnn(CC)c2)CC1`, `Cn1cc(CN2CCC3(CC2)CCN(C(=O)c2cscn2)C3)cn1.O=C(O)C(F)(F)F` is higher in “Percent Effect” value: -131.2% for the first, -97.69% for the second.

Going from `Cc1occc1C(=O)N1C[C@@H]2OCCN(CCN3CCCC3)[C@@H]2C1.O=C(O)C(F)(F)F.O=C(O)C(F)(F)F` to `O=C(O)C(F)(F)F.O=C(c1cccs1)N1CC[C@@H]2CN(C3CCOCC3)CCO[C@@H]2C1`, the “Percent Effect” value rises from -96.04% to -28.53%.

Going from `CCC(=O)N1CCC2(CC1)C(=O)N(C)CCN2Cc1csc(C)n1.O=C(O)C(F)(F)F` to `Cc1ccc(C(=O)N2CCC3(CCC(=O)N(CC(C)O)C3)CC2)c(O)c1` (stereo not given), the “Percent Effect” value rises from -46.93% to -27.05%.

Compared with `COCCN1C(=O)[C@H]2CC[C@@H]1CN(S(=O)(=O)c1cccc(Cl)c1)C2`, `CCN(C)C[C@@H]1CN(S(=O)(=O)c2cccc(Cl)c2)C[C@@H]1CO` is higher in “Percent Effect” value: -81.8% for the first, 74.38% for the second.

Compared with `CN(C)CCN(C)C[C@@H]1CN(Cc2cccc(O)c2)C[C@@H]1CO`, `CCN(C)C[C@@H]1CN(Cc2cccc(O)c2)C[C@@H]1CO` is higher in “Percent Effect” value: -40.55% for the first, -20.19% for the second.

Going from `COCCN(C)C[C@@H]1CN(C(=O)c2cccc(Cl)c2)C[C@@H]1CO` to `C=Cc1cccc(CN2C[C@@H](CN(C)CC)[C@@H](CO)C2)c1`, the “Percent Effect” value rises from -171.8% to 87.24%.

First: Cc1ncsc1C(=O)OCC1CCN(c2ccccc2)C1 (stereo not given)
Second: O=C(NCC1CCN(CCc2ccccc2)C1)c1cc(Cl)c[nH]1 (stereo not given)
The “Percent Effect” value of the first is lower: 9.637% for the first, 64.57% for the second.

First: CNc1cncc(C2CCCN2Cc2ccnc(N3CCCC3)n2)n1 (stereo not given)
Second: O=C(CCN1CCCCCC1c1ccco1)N1CCOCC1 (stereo not given)
The “Percent Effect” value of the first is higher: -40.21% for the first, -45.72% for the second.

Compared with `CN(CC1(CO)CCCC1)C(=O)c1cc(COc2ccccc2F)[nH]n1`, `O=C(O)C1(Cc2ccccc2F)CCCN(c2ncnc3[nH]ccc23)C1` (stereo not given) is lower in “Percent Effect” value: -12.3% for the first, -54.27% for the second.

Going from `CSCCC(NC(=O)c1nc(SC)ncc1Cl)C(=O)O` (stereo not given) to `CC(C)NC(=O)CNC(C)c1c(F)cccc1Cl` (stereo not given), the “Percent Effect” value falls from -13.47% to -63.71%.

Going from `CC(C)(C)c1nc(CN2CCOC(Cn3cncn3)C2)cs1` (stereo not given) to `Cc1cnn(CC2CN(Cc3nc(-c4ccco4)no3)CCO2)c1` (stereo not given), the “Percent Effect” value rises from -89.29% to -38.17%.

Going from `Cc1cc(-c2cnn(CCNC(=O)CCn3cccn3)c2C2CC2)on1` to `CCNC(=O)CCN1CCCC1c1cccc2c1OCCO2` (stereo not given), the “Percent Effect” value rises from -69.32% to 51.42%.

First: CC(C)NC(=O)CCN1CCCC1c1cccc2c1OCCO2 (stereo not given)
Second: NC(=O)NC(=O)CCN1CCCC1c1cccc2c1OCCO2 (stereo not given)
The “Percent Effect” value of the first is higher: 52.1% for the first, 22.71% for the second.

Going from `O=C(CCN1CCCC1c1cccc2c1OCCO2)N1CCCCC1` (stereo not given) to `O=C(CCN1CCCC1c1cccc2c1OCCO2)N1CCOCC1` (stereo not given), the “Percent Effect” value falls from 72.46% to -28.31%.

Compared with `CNC(=O)CCN1CCCC1c1ccccc1Br` (stereo not given), `COCCN1CCCC1c1cccc2c1OCCO2` (stereo not given) is higher in “Percent Effect” value: -26.77% for the first, -6.29% for the second.

Compared with `CC(C)NC(=O)CN1CCN(CC2CCOc3ccccc3C2)CC1` (stereo not given), `CC(=O)N1CCN(C[C@H]2CC[C@@H](Cc3ccc4ncccc4c3)O2)CC1` is higher in “Percent Effect” value: -22.48% for the first, -19.65% for the second.

First: Cc1cc(C)cc(NCCC(=O)NC2CCCCC2)c1
Second: Cc1ccc(OCC(=O)NC2CCN(S(C)(=O)=O)CC2)cc1
The “Percent Effect” value of the first is higher: -32.74% for the first, -121.3% for the second.

Going from `CCOCC1CN(C(=O)Cc2ccccn2)Cc2cnn(CC)c21` (stereo not given) to `CCOc1nn(CC)cc1-c1nnc(SCc2cccnc2)n1C`, the “Percent Effect” value rises from -151.3% to -73.46%.

First: CCCNC(=O)CNc1ccccc1OCCC(=O)OC
Second: CC(CCc1ccccc1)NC(=O)CNCCCN(C)C.O=C(O)C(=O)O (stereo not given)
The “Percent Effect” value of the first is lower: -87.74% for the first, -24.06% for the second.

Compared with `COc1ccc(C(N)=O)cc1NCc1nc(-c2cccs2)oc1C`, `Clc1cc(NCc2nccs2)nc2[nH]ccc12` is lower in “Percent Effect” value: -37.05% for the first, -79.81% for the second.

Going from `O=C(NCCC(=O)N1CCCC1)c1cccnc1` to `CC1CN(C(=O)NCCNc2cnccn2)CCO1` (stereo not given), the “Percent Effect” value rises from -130.5% to -97.79%.

Compared with `COc1ncc(CN2C[C@@H]3CC[C@@](O)(c4ccc(C)cn4)[C@@H]3C2)cn1.O=C(O)CC(O)(CC(=O)O)C(=O)O`, `CC[C@H]1CN(C(=O)CCn2c(C)cccc2=O)CC[C@@]1(C)O` is lower in “Percent Effect” value: -80.6% for the first, -150.9% for the second.

Compared with `c1ccc(OCCNCc2cccs2)nc1`, `c1ccc(OCCCNCc2cccs2)nc1` is higher in “Percent Effect” value: -81.56% for the first, 17.97% for the second.

Compared with `Cc1ccsc1CNCCCOc1ccccn1`, `O=S1(=O)c2cccnc2OC(COc2ccccc2)CN1CC1CC1` (stereo not given) is lower in “Percent Effect” value: 53.78% for the first, -105.2% for the second.

First: C[C@@H]1CN(S(=O)(=O)c2ccc(F)cc2Cl)C[C@]1(C)O
Second: Cc1ccc(S(=O)(=O)N2CCN(Cc3ccncc3)CC2)c(Cl)c1
The “Percent Effect” value of the first is lower: -40.08% for the first, 0.628% for the second.

Compared with `CCN1CCN(S(=O)(=O)c2cc(C)c(C)cc2Br)CC1`, `CCN1CCN(S(=O)(=O)c2cc(C)c(Cl)cc2C)CC1` is lower in “Percent Effect” value: 25.52% for the first, 16.43% for the second.

Compared with `CCN1CCN(S(=O)(=O)c2cc(C)c(Cl)cc2Cl)CC1`, `CCN1CCN(S(=O)(=O)c2cc(Cl)c(Cl)cc2C)CC1` is higher in “Percent Effect” value: 62.85% for the first, 69.76% for the second.

First: Cc1ccc(S(=O)(=O)NCCCN2CCC(O)CC2)cc1Cl
Second: COCCN1CCC(CNC(=O)c2cc(Cl)c[nH]2)CC1
The “Percent Effect” value of the first is higher: 19.72% for the first, -1.799% for the second.

First: CCN1CCCN(S(=O)(=O)c2cnc3onc(C)c3c2)CC1
Second: Cn1cc(N2CCC3(CCCN(C(=O)c4ccnn4C)C3)C2=O)cn1 (stereo not given)
The “Percent Effect” value of the first is higher: -44.36% for the first, -100.5% for the second.

Compared with `CCOCc1nc(N2CCCC2)sc1C(=O)NCc1ccco1`, `O=C(O)c1ccc(CNC(=O)C2CCN(Cc3ccco3)CC2)s1` is higher in “Percent Effect” value: -71.71% for the first, -25.63% for the second.

Going from `O=C(c1ccc(F)c(F)c1)N1CCCC1CN1CCCC1` (stereo not given) to `Cc1ccc(C(=O)N2CCCCC2CN(C)C)cc1` (stereo not given), the “Percent Effect” value falls from -45.59% to -61.09%.

Compared with `CC(C)N(CCCNC(=O)C1CCOCC1)S(C)(=O)=O`, `CN(C)CCCNCC1CCOC(C)(C)C1` (stereo not given) is higher in “Percent Effect” value: -53.5% for the first, 16.23% for the second.

Going from `CN(C)C(=O)c1nn(C)c2c1CN(Cc1ccoc1)C2` to `CC1CCN(Cc2ccc(CNC(=O)c3ccn(C)c(=O)c3)cc2)CC1`, the “Percent Effect” value rises from -66.64% to -16.27%.

Compared with `c1cnc2ccc(C[C@@H]3CC[C@H](CN4CCCOCC4)O3)cc2c1`, `CN1CCN(C[C@H]2CC[C@@H](Cc3ccc(CN4CCCC4)cc3)O2)CC1` is lower in “Percent Effect” value: 56.67% for the first, 35.77% for the second.

Going from `Clc1cc(NCc2ncc[nH]2)nc2[nH]ccc12` to `Clc1cc(NCc2ccncc2)nc2[nH]ccc12`, the “Percent Effect” value rises from -55.12% to 63.3%.

Compared with `CN(CCO)CC1COCCN1C(=O)C1CCCCC1.O=CO` (stereo not given), `Cc1ccc(CNC(=O)CN(C)CC2CCN(CCO)CC2)s1` is higher in “Percent Effect” value: -110.9% for the first, -11.16% for the second.

Compared with `CCN1CCN(C2CCN(CCOc3ccc(F)cc3)CC2)C1=O`, `CN(CC1CCN(CCO)CC1)CC(O)c1ccc(F)cc1` (stereo not given) is higher in “Percent Effect” value: -7.395% for the first, 68.91% for the second.

Going from `CN(CCOCC(F)(F)F)CC1CCN(CCO)CC1` to `Cc1noc(CN(C)CC2CCN(CCO)CC2)n1`, the “Percent Effect” value falls from 17.18% to -70.26%.

Compared with `CN(CC1CCN(CCO)CC1)CC(O)c1ccc(F)c(F)c1` (stereo not given), `Cn1ccnc1CN1CCN(CC(O)c2ccc(F)c(F)c2)CC1` (stereo not given) is lower in “Percent Effect” value: 76.36% for the first, -68.2% for the second.

First: CC1CN(c2ncccc2C(=O)N[C@@H]2CCCc3ccccc32)CCN1 (stereo not given in full)
Second: COc1ccc(C(=O)N(CCO)Cc2ccccc2)c(OC)n1
The “Percent Effect” value of the first is higher: 43.77% for the first, -39.82% for the second.

Compared with `CCN1CCC(CNC(=O)c2cc(Cl)c[nH]2)CC1`, `CC(CNC(=O)C1(c2ccc(F)cc2)CC1)CN1CCCC1=O` (stereo not given) is higher in “Percent Effect” value: -105.8% for the first, 8.838% for the second.

Going from `COc1ccc2c(=O)ccn(CC(=O)O)c2c1` to `Cc1cc(C)n(CC(C)NC(=O)C2(c3ccc(F)cc3)CC2)n1` (stereo not given), the “Percent Effect” value falls from -41.24% to -52.55%.

Going from `OC(COCc1cccs1)Cn1cc(Cl)cn1` (stereo not given) to `Cc1ccc(C(CCNCCCN(C)C)C2CCOC(C)(C)C2)cc1.O=C(O)C(=O)O` (stereo not given), the “Percent Effect” value rises from -34.56% to 83.16%.

Going from `Cn1c(N2CCOCC2)nc2cc(C(=O)N3CC(O)CO3)ccc21` (stereo not given) to `CN(C)CCNCC1CCOC(C)(C)C1` (stereo not given), the “Percent Effect” value rises from -166.7% to -38.44%.

With `CCN(CC)CCCNCC1CCOC(C)(C)C1` (stereo not given) the “Percent Effect” value was -55.61%.
